Experimental data: the supplement of paper PMC10849652
Of roughly 7,900 targets only a part is listed; those with a hit were picked by preference. About 0.6% of all pairs of compound and target were hits.

compound: O=C1NC(=O)C(c2cnc3ccccn23)=C1c1cn2c3c(cc(F)cc13)CN(C(=O)N1CCCCC1)CC2; assay: log2 fold change, soluble protein after heating vs DMSO (PISA); higher = thermal stabilisation; K562 cells, 10 uM, 30 min; active = over 0.2 and 3.5 SD of the protein, either way, in both replicates (recomputed)
Summary of the method: (§1)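 K562 cells (2×10^6 cells/mL) were treated with 10 μM compound for 30 min, and aliquots were heated for 3 min over 48°C-58°C. Pooled aliquots were extracted in PBS with 0.5% NP-40 at 4°C, and the supernatant after 21,000xg for 90 min was measured by TMTpro 16plex LC-MS/MS with channel sums equalised. Reported thermal stability, relative to control samples and from duplicates, is a log2 fold change.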

Sequence of UniProt Q92615 (Q92615 whole entry, looked up): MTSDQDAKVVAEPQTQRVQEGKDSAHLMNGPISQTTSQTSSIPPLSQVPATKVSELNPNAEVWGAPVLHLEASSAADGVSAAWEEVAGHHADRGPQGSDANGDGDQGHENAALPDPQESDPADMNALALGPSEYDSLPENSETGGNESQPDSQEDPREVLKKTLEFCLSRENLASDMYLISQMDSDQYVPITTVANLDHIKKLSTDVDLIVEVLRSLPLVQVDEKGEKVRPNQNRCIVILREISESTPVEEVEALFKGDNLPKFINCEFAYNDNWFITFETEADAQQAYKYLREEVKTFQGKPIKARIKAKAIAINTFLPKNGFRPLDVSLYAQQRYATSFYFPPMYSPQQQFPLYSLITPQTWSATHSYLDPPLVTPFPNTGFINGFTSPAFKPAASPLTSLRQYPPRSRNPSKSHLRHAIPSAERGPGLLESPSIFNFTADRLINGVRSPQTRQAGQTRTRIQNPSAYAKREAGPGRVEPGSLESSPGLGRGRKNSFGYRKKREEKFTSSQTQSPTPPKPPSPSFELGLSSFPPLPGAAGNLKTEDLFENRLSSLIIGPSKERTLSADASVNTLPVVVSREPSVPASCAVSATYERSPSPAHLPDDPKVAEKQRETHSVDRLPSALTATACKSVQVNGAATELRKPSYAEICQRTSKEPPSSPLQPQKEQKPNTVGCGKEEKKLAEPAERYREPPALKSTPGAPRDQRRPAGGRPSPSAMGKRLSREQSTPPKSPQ
Sequence of UniProt P01130 (P01130 whole entry, looked up): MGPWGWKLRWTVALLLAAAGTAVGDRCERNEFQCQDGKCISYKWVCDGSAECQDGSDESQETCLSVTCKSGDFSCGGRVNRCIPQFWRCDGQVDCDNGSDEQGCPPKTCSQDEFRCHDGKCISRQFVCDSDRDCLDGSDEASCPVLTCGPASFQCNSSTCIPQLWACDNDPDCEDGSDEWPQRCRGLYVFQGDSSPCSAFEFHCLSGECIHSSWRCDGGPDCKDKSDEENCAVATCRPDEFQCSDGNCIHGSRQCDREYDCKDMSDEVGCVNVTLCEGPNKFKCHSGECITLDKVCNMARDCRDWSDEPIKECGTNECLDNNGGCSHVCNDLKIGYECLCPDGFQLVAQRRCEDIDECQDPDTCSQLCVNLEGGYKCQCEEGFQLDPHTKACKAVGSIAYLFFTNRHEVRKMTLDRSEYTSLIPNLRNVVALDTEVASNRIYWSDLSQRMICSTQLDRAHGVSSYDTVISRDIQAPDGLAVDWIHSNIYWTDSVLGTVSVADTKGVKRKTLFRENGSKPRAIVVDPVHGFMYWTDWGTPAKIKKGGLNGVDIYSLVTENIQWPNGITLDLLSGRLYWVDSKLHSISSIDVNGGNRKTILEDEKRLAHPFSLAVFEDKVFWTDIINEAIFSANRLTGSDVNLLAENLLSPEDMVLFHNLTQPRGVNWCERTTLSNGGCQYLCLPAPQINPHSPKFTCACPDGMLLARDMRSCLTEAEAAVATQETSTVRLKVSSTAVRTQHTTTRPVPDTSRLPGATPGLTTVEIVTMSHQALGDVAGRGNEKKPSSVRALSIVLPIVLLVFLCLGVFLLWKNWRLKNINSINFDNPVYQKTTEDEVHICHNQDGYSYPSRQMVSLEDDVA
Sequence of UniProt P27448 (P27448 whole entry, looked up): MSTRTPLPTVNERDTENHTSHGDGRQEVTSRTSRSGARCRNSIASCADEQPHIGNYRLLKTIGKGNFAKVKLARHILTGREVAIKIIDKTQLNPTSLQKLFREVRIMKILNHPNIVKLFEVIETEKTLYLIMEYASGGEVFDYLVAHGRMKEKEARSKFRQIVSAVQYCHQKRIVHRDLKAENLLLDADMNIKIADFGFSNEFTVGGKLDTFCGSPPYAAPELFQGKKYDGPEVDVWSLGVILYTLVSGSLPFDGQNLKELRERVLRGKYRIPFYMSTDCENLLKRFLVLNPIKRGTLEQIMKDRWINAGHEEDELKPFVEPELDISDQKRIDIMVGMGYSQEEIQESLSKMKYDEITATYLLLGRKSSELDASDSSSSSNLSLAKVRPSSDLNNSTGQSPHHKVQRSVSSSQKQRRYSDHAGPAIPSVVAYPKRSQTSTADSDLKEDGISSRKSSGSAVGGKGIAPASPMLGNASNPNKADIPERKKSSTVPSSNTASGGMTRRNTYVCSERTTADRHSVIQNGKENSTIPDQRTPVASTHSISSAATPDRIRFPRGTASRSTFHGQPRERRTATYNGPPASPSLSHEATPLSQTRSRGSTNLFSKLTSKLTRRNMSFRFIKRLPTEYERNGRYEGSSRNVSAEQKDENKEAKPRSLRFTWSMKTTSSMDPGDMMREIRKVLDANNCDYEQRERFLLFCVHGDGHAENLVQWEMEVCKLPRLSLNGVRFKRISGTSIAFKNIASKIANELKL
Sequence of UniProt Q8IWA4 (Q8IWA4 whole entry, looked up): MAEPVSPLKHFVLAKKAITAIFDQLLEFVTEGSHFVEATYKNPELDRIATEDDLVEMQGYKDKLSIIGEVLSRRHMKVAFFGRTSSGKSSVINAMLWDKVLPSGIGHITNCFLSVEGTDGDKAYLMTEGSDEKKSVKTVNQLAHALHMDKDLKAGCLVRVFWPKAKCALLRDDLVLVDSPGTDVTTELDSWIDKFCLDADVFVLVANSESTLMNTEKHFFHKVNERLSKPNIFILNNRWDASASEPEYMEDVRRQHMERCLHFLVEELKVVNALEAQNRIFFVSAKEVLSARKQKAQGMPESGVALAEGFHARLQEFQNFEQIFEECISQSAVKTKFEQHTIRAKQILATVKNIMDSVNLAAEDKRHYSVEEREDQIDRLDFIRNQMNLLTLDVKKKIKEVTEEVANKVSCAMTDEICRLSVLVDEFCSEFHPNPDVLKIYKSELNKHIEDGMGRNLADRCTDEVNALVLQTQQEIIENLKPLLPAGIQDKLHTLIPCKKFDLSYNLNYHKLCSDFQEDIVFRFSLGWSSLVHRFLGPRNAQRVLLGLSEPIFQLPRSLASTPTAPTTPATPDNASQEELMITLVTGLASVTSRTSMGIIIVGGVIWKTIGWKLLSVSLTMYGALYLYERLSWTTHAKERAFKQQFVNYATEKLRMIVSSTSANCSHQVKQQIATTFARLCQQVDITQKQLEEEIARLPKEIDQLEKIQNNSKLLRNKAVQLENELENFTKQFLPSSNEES
Sequence of UniProt Q9H1B7 (Q9H1B7 whole entry, looked up): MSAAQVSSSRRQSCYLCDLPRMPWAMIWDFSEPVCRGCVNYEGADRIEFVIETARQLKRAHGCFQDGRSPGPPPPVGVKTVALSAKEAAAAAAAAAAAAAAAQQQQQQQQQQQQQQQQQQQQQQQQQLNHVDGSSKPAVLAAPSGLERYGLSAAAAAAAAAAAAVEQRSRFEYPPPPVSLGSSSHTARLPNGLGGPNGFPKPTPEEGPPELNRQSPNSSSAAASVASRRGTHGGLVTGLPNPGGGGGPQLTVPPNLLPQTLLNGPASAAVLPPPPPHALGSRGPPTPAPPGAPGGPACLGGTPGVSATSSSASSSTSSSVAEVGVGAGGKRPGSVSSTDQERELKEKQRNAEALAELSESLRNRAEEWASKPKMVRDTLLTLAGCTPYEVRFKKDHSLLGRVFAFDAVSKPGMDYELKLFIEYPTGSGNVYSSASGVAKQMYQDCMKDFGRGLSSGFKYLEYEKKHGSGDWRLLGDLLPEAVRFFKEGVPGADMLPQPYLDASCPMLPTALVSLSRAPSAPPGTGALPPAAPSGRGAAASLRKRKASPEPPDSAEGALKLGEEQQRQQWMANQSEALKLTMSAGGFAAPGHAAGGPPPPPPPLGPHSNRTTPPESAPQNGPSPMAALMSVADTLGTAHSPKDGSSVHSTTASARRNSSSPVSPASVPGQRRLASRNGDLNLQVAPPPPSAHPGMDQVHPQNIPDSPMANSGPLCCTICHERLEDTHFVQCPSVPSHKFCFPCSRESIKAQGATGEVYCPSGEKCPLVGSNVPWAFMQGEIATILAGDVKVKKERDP
Sequence of UniProt Q9C0E8 (Q9C0E8 whole entry, looked up): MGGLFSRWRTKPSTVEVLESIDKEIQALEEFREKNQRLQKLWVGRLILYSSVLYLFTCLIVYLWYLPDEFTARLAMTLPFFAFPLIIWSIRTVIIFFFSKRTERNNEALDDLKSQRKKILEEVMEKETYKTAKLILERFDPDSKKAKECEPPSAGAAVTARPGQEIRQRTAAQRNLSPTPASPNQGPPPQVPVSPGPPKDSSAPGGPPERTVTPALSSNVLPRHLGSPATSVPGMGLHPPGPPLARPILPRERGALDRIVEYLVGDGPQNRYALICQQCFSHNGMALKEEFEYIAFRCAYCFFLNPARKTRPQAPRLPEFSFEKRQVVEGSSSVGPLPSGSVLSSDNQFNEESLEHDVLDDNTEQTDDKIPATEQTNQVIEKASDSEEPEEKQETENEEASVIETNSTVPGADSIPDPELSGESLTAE
Sequence of UniProt P46734 (P46734 whole entry, looked up): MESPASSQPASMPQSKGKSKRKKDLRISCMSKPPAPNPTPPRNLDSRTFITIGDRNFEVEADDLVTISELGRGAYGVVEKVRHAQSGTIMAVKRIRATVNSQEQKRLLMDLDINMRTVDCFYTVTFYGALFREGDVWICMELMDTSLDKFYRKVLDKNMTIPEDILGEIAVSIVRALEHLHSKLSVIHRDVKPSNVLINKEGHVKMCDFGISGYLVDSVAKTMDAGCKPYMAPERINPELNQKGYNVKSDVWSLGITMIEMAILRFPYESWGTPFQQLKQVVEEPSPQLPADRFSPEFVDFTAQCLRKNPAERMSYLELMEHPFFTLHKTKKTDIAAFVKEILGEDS
Sequence of UniProt O14880 (O14880 whole entry, looked up): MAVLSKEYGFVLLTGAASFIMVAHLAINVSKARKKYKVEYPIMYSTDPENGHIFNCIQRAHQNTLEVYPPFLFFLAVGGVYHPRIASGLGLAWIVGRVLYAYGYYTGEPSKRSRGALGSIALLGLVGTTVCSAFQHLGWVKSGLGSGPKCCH
Sequence of UniProt Q96A72 (Q96A72 whole entry, looked up): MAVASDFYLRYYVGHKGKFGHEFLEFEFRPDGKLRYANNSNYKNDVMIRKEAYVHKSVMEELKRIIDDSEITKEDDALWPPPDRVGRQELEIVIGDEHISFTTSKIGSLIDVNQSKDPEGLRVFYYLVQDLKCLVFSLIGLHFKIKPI

Target	log2 fold change
LONP2 (UniProt Q86WA8)	-0.007 (inactive)
KDM3B (UniProt Q7LBC6)	-0.064 (inactive)
LARP4B (UniProt Q92615)	0.086 (inactive)
LDLR (UniProt P01130)	0.019 (inactive)
IRF2BPL (UniProt Q9H1B7)	-0.218 (active)
LTN1 isoform 3 (UniProt O94822)	0.037 (inactive)
LARP7 isoform 3 (UniProt Q4G0J3)	-0.034 (inactive)
LNPK (UniProt Q9C0E8)	-0.051 (inactive)
MAP2K3 isoform 3 (UniProt P46734)	-0.188 (inactive)
MICU2 (UniProt Q8IYU8)	0.04 (inactive)
MGST3 (UniProt O14880)	-0.025 (inactive)
KSR1 (UniProt Q8IVT5)	-0.118 (inactive)
IWS1 (UniProt Q96ST2)	-0.032 (inactive)
MFN1 (UniProt Q8IWA4)	-0.009 (inactive)
MARK3 (UniProt P27448)	-0.017 (inactive)
MDC1 (UniProt Q14676)	-0.026 (inactive)
MAP4 (UniProt E7EVA0)	0.106 (inactive)

compound: c1cc(OCCN2CCCCC2)cc(-c2n[nH]c3ccc(-c4nnc[nH]4)cc23)c1; assay: as above
Summary of the method: as §1

Target	log2 fold change
LUC7L2 (UniProt Q9Y383)	-0.095 (inactive)
ILF3 isoform 7 (UniProt Q12906)	-0.105 (inactive)
MAGOHB (UniProt Q96A72)	-0.089 (inactive)
KDM5D isoform 3 (UniProt Q9BY66)	-0.096 (inactive)
LIMD1 (UniProt Q9UGP4)	0.01 (inactive)
MED1 (UniProt Q15648)	-0.124 (inactive)
MCL1 (UniProt Q07820)	0.142 (inactive)
LIMA1 isoform 4 (UniProt Q9UHB6)	-0.012 (inactive)
LMBRD1 (UniProt Q9NUN5)	0.049 (inactive)
KIF13A (UniProt Q9H1H9)	-0.061 (inactive)
MARCKSL1 (UniProt P49006)	0.089 (inactive)
LARP4 isoform 4 (UniProt Q71RC2)	-0.116 (inactive)
KIF21A isoform 4 (UniProt Q7Z4S6)	-0.087 (inactive)
LEMD3 (UniProt Q9Y2U8)	0.057 (inactive)
MAP3K7 (UniProt O43318)	-0.068 (inactive)
MAPKAPK3 (UniProt Q16644)	0.05 (inactive)
MAPK14 isoform 2 (UniProt Q16539)	0.024 (inactive)
ITIH4 (UniProt Q14624)	0.275 (inactive)
MAGEA9 (UniProt P43362)	-0.106 (inactive)
IMMT isoform 4 (UniProt Q16891)	-0.035 (inactive)

Target	log2 fold change
MEPCE (UniProt Q7L2J0)	0.026 (inactive)
LSS (UniProt P48449)	-0.033 (inactive)
LONP2 (UniProt Q86WA8)	-0.219 (inactive)
KDM3B (UniProt Q7LBC6)	-0.023 (inactive)
LARP4B (UniProt Q92615)	-0.112 (inactive)
LDLR (UniProt P01130)	-0.071 (inactive)
IRF2BPL (UniProt Q9H1B7)	-0.03 (inactive)
LTN1 isoform 3 (UniProt O94822)	-0.045 (inactive)
LARP7 isoform 3 (UniProt Q4G0J3)	-0.065 (inactive)
LNPK (UniProt Q9C0E8)	-0.006 (inactive)
MAP2K3 isoform 3 (UniProt P46734)	-0.052 (inactive)
MICU2 (UniProt Q8IYU8)	-0.141 (inactive)
MGST3 (UniProt O14880)	-0.056 (inactive)
KSR1 (UniProt Q8IVT5)	-0.193 (inactive)
IWS1 (UniProt Q96ST2)	0 (inactive)
MFN1 (UniProt Q8IWA4)	0.02 (inactive)
MARK3 (UniProt P27448)	-0.317 (inactive)
MDC1 (UniProt Q14676)	-0.086 (inactive)
MAP4 (UniProt E7EVA0)	-0.075 (inactive)
